# Where “and” joins values, the source holds several entries; their conditions need not be identical. Identical values can stand only once. Calls of active or inactive are those of the source.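 Rule for the calls, unless noted: active = thallium flux through the channel raised or lowered by more than 3 SD from vehicle-only wells, actives on both sides; inactive = the rest.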
# What was measured:
# [1] = stimulators of nuclear beta-catenin in C2C12, primary screen, imaging, WNT3A-conditioned medium, mouse C2C12, NPC library (AID 1117326; in the data active = nuclear beta-catenin stimulation mostly above about 4.2%, no sharp cut-off; inactive = mostly below about 10%); details: stronger effect = higher value
# [2] = stimulators of insulin release from INS-1E, primary screen, cell-based, 5 mM glucose, NPC library (AID 1117329;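 active = compound raises insulin release from rat beta cells at 5 mM glucose, no numeric limit stated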); details: rat INS-1E insulin secretion, at 10 µM, stronger effect = higher value
# [3] = growth inhibition of GSK3B-pretreated HCT116 cells – cell-based, CellTiter-Glo, 0.2 to 20 µM (AID 1117336;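 active = compounds lowering colon cancer cell viability after pretreatment blocking the GSK3B kinase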); details: HCT116 viability after GSK3B inhibitor, at 20 µM, stronger effect = higher value
# [4] = inhibition of endothelial tube formation, primary screen, imaging, VEGF stimulated, CD31 staining, tube area, NPC library (AID 1117340;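 active = compound that reduces growth-factor-driven endothelial tube area in a mixed cell culture, no cutoff stated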); details: VEGF-stimulated ADSC/ECFC co-culture, at 10 µM, stronger effect = higher value
# [5] = glucagon-like peptide 1 release enhancers, primary assay, NCI-H716 cell line, NPC library (AID 1117341;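 active = compound raises GLP1 secretion from the human gut endocrine cells, with no numeric limit stated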); details: NCI-H716 cells, at 10 µM, stronger effect = higher value
# [6] = HCT116 colon cancer cell growth inhibition, primary screen, CellTiter-Glo luminescence, NPC library (AID 1117342;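 active = compounds that lower survival of HCT116 colon cancer cells in the luminescence readout, no numeric limit stated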); details: at 20 µM (top of the series)
# [7] = CellTiter-Glo luminescent readout of SW480 viability loss, NPC library primary (AID 1117343;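 active = compounds that lower viability of the colon cancer cells in the luminescence readout, with no numeric limit stated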); details: CellTiter-Glo luminescence; at 20 µM (top of the series)
# [8] = decreased DLD-1 cellular survival, CellTiter-Glo luminescent readout, NPC compound collection, primary HTS (AID 1117346;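 active = compounds that lower survival of DLD-1 colon cancer cells in the luminescence readout, no cutoff given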); details: DLD-1 viability, CellTiter-Glo luminescence; at 20 µM (top of the series)
# [9] = biological target: 6-phosphogluconate dehydrogenase, decarboxylating (Homo sapiens) (UniProt P52209); assay: 6PGD enzyme inhibitors, primary screen, biochemical, human, recombinant enzyme, NADPH absorbance (AID 1159550;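 active = at least 20% inhibition of 6-phosphogluconate dehydrogenase activity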); details: recombinant 6PGD, NADPH absorbance 341 nm; at 10 µM; stronger effect = higher value
# Sequence of 6-phosphogluconate dehydrogenase, decarboxylating (Homo sapiens) (P52209 whole entry, looked up): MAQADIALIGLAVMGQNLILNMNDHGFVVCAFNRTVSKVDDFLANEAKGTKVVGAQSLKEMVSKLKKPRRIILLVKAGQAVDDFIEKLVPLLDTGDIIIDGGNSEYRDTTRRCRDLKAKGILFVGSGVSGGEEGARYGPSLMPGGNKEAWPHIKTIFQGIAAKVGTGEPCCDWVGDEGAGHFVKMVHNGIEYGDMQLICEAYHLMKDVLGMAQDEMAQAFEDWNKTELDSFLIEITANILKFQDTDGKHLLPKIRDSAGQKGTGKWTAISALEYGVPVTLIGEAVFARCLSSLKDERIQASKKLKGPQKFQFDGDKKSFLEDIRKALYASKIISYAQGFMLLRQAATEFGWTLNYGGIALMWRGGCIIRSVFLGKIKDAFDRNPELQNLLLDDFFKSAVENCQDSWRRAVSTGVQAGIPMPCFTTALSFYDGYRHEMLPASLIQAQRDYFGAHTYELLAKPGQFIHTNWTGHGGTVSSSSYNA
# [10] = differential killing of epithelial or mesenchymal cells, primary screen, imaging, PC-3E GFP, TEM4-18 mCherry, co-culture (AID 1345086;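 active = compounds killing one labelled cell type while sparing the other, by normalised counts and ratio limits, not self-fluorescent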;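 for all read-outs here: cells exposed to compound for 72 h before imaging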;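 for red/green cell ratio (normalised): normalised mesenchymal count divided by normalised epithelial count so high means epithelial killing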); details: imaging cell counts, at 1 µM; for red/green cell ratio (normalised): actives lie on both sides, counts scaled to control wells, 1 = unselective
# F380Y = assay: modulators of BK channel variants, profiling panel, selectivity assay, cell-based, U2OS BacMam, thallium flux, beta subunits (AID 1259406); details: at 30 µM;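 note: initial slope of Thallos dye fluorescence rise after thallium is added; log ratio against the mean of 0.3% DMSO vehicle wells on the same plate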
# F380Y/beta1 = assay: as above; details: at 30 µM
# F380Y/beta2Delta = assay: as above; details: at 30 µM
# F380Y/beta4 = assay: as above; details: at 30 µM
# [11] = biological target: Calcium-activated potassium channel subunit alpha-1 (Homo sapiens) + Leucine-rich repeat-containing protein 26 (Homo sapiens) (UniProt Q12791+Q2I0M4); assay: as above; details: F380Y/Slo1WT/gamma1, at 30 µM
# Sequence of Calcium-activated potassium channel subunit alpha-1 (Homo sapiens) + Leucine-rich repeat-containing protein 26 (Homo sapiens) (Q2I0M4 whole entry, looked up, one chain of several): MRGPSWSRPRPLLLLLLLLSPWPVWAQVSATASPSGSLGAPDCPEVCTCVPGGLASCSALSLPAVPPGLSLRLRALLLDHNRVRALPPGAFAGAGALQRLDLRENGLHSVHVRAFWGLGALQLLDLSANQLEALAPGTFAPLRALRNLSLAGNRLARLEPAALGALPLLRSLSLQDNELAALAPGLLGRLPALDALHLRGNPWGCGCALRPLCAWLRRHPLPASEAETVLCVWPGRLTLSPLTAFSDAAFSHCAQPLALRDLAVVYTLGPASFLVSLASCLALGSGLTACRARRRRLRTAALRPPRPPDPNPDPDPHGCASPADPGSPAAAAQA
# R275C = assay: as above; details: at 30 µM
# R275C/beta1 = assay: as above; details: at 30 µM
# [12] = sensitizers of A549 cells to miR-34 induction, primary screen, imaging, A549 dox-inducible miR-34, nuclei and caspase counts (AID 1347080;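 active = compounds whose cell count with miR-34 switched on is under 0.7 times the count with it off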); details: A549 miR-34 inducible, Hoechst nuclei count, 48 h
# [13] = survival rescue of mitochondrial mutant cells in low glucose, primary screen, MELAS cybrids, Rieske KO mouse fibroblasts, CellTiter-Glo (AID 1508586;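 active = mean z-score across replicates of 1.96 or higher in either the MELAS or the Rieske mutant cell line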;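 note: z relative to plate mean and SD of compound and empty wells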)
# [14] = measured here: epithelial PC-3E GFP cell survival
# [15] = measured here: mesenchymal TEM4-18 mCherry cell survival
# [16] = stronger effect = lower value, cell number ratio, induced over uninduced
# [17] = measured here: relative caspase fold change +Dox/-Dox
# [18] = measured here: total cells with miR-34 induction, stronger effect = lower value
# [19] = measured here: total cells without miR-34 induction
# [20] = MELAS cybrid survival, CellTiter-Glo 48 h, stronger effect = higher value
# [21] = Rieske KO mouse fibroblast survival, CellTiter-Glo 72 h
structure (smiles),measurement,setting,value
CCn1cc(C(=O)O)c(=O)c2cc(F)c(N3CCN(C)CC3)cc21,nuclear beta-catenin stimulation,[1]; at 10 µM,3.6% (inactive)
same,nuclear beta-catenin stimulation,"[1]; stimulation, at 2 µM",1.2%
same,insulin secretion stimulation,[2],-0.5% (inactive)
same,viability decrease,[3],-12.5% (inactive)
same,tube area decrease,[4],25.6% (inactive)
same,GLP1 secretion stimulation,[5],3.5% (inactive)
same,inhibition of viability,[6],-14.7% (inactive)
same,viability decrease (inhibition),[7],-27.3% (inactive)
same,viability decrease (inhibition),[8],-10.3% (inactive)
same,inhibition,[9],5% (inactive)
same,red/green cell ratio (normalised),[10],1.22 (inactive)
same,normalised cell number,[10]; [14],1.13
same,normalised cell number,[10]; [15],1.38
same,log fold change Tl+ flux,F380Y,-0.0273 (inactive)
same,log fold change Tl+ flux,F380Y/beta1,-0.000461 (inactive)
same,log fold change Tl+ flux,F380Y/beta2Delta,-0.0112 (inactive)
same,log fold change Tl+ flux,F380Y/beta4,0.0266 (inactive)
same,log fold change Tl+ flux,[11],-0.0628 (inactive)
same,log fold change Tl+ flux,R275C,-0.0565 (inactive)
same,log fold change Tl+ flux,R275C/beta1,0.0145 (inactive)
CN(C)CCOC(c1ccc(Cl)cc1)c1ccccn1 (stereo not given),nuclear beta-catenin stimulation,[1]; at 10 µM,0.9% (inactive)
same,nuclear beta-catenin stimulation,"[1]; stimulation, at 2 µM",0.3%
same,insulin secretion stimulation,[2],46.5% (active)
same,viability decrease,[3],8.6% (inactive)
same,tube area decrease,[4],1.1% (inactive)
same,GLP1 secretion stimulation,[5],6.8% (inactive)
same,inhibition of viability,[6],2.7% (inactive)
same,viability decrease (inhibition),[7],6% (inactive)
same,viability decrease (inhibition),[8],-7% (inactive)
same,inhibition,[9],8.32% (inactive)
same,red/green cell ratio (normalised),[10],1.11 (inactive)
same,normalised cell number,[10]; [14],1.14
same,normalised cell number,[10]; [15],1.26
same,fold change,[12]; [16],0.98 (inactive) and 0.859 (inactive) and 0.928 (inactive)
same,fold change,[12]; [17],1.31 and 1.4 and 2.86
same,cell count,[12]; [18],9280 and 8230 and 11400
same,cell count,[12]; [19],9460 and 9580 and 12300
same,z-score,[13]; [20],0.0234 (inactive)
same,z-score,[13]; [21],-1.05
same,log fold change Tl+ flux,F380Y,0.0898 (inactive)
same,log fold change Tl+ flux,F380Y/beta1,0.0451 (inactive)
same,log fold change Tl+ flux,F380Y/beta2Delta,0.0734 (inactive)
same,log fold change Tl+ flux,F380Y/beta4,0.0228 (inactive)
same,log fold change Tl+ flux,[11],0.0613 (inactive)
same,log fold change Tl+ flux,R275C,0.0106 (inactive)
same,log fold change Tl+ flux,R275C/beta1,-0.0266 (inactive)
OC(CCN1CCCC1)(c1ccccc1)C1CCCCC1 (stereo not given),nuclear beta-catenin stimulation,[1]; at 10 µM,4.7% (inactive)
same,nuclear beta-catenin stimulation,"[1]; stimulation, at 2 µM",4.9%
same,insulin secretion stimulation,[2],6.4% (inactive)
same,viability decrease,[3],-95.6% (inactive)
same,tube area decrease,[4],-12.4% (inactive)
same,GLP1 secretion stimulation,[5],3.4% (inactive)
same,inhibition of viability,[6],17.1% (inactive)
same,viability decrease (inhibition),[7],22.1% (inactive)
same,viability decrease (inhibition),[8],10.7% (inactive)
same,inhibition,[9],-21.9% (inactive)
same,red/green cell ratio (normalised),[10],1.05 (inactive)
same,normalised cell number,[10]; [14],0.98
same,normalised cell number,[10]; [15],1.03
same,fold change,[12]; [16],0.976 (inactive) and 0.849 (inactive) and 0.894 (inactive)
same,fold change,[12]; [17],1.12 and 3.13 and 3.87
same,cell count,[12]; [18],10200 and 8600 and 10900
same,cell count,[12]; [19],10400 and 10100 and 12200
same,z-score,[13]; [20],0.381 (inactive)
same,z-score,[13]; [21],0.369
same,log fold change Tl+ flux,F380Y,0.0696 (inactive)
same,log fold change Tl+ flux,F380Y/beta1,0.0373 (inactive)
same,log fold change Tl+ flux,F380Y/beta2Delta,0.106 (active)
same,log fold change Tl+ flux,F380Y/beta4,0.131 (active)
same,log fold change Tl+ flux,[11],0.011 (inactive)
same,log fold change Tl+ flux,R275C,0.00132 (inactive)
same,log fold change Tl+ flux,R275C/beta1,0.0416 (inactive)
COc1ccccc1OCC(O)COC(N)=O (stereo not given),nuclear beta-catenin stimulation,[1]; at 10 µM,-2.7% (inactive)
same,nuclear beta-catenin stimulation,"[1]; stimulation, at 2 µM",-1.9%
same,insulin secretion stimulation,[2],-1.2% (inactive)
same,viability decrease,[3],-1% (inactive)
same,tube area decrease,[4],8.8% (inactive)
same,GLP1 secretion stimulation,[5],-4% (inactive)
same,inhibition of viability,[6],-3.97% (inactive)
same,viability decrease (inhibition),[7],11.1% (inactive)
same,viability decrease (inhibition),[8],-10.7% (inactive)
same,inhibition,[9],-17.6% (inactive)
same,red/green cell ratio (normalised),[10],0.97 (inactive)
same,normalised cell number,[10]; [14],1.19
same,normalised cell number,[10]; [15],1.16
same,z-score,[13]; [20],-0.379 (inactive) and 0.493 (inactive)
same,z-score,[13]; [21],-0.0724 and 0.212
same,log fold change Tl+ flux,F380Y,0.00752 (inactive)
same,log fold change Tl+ flux,F380Y/beta1,0.0402 (inactive)
same,log fold change Tl+ flux,F380Y/beta2Delta,-0.0478 (inactive)
same,log fold change Tl+ flux,F380Y/beta4,0.0136 (inactive)
same,log fold change Tl+ flux,[11],0.0335 (inactive)
same,log fold change Tl+ flux,R275C,0.00553 (inactive)
same,log fold change Tl+ flux,R275C/beta1,-0.013 (inactive)
NC(=O)N1c2ccccc2CC(=O)c2ccccc21,nuclear beta-catenin stimulation,[1]; at 10 µM,5.2% (inactive)
same,nuclear beta-catenin stimulation,"[1]; stimulation, at 2 µM",1.3%
same,insulin secretion stimulation,[2],-0.8% (inactive)
same,viability decrease,[3],-2.9% (inactive)
same,tube area decrease,[4],0.9% (inactive)
same,GLP1 secretion stimulation,[5],0% (inactive)
same,inhibition of viability,[6],14.9% (inactive)
same,viability decrease (inhibition),[7],5.4% (inactive)
same,viability decrease (inhibition),[8],15.6% (inactive)
same,inhibition,[9],8.8% (inactive)
same,red/green cell ratio (normalised),[10],1.05 (inactive)
same,normalised cell number,[10]; [14],1.04
same,normalised cell number,[10]; [15],1.09
same,z-score,[13]; [20],-0.278 (inactive) and 0.355 (inactive) and 0.309 (inactive)
same,z-score,[13]; [21],-1.12 and 0.011 and -0.438
same,log fold change Tl+ flux,F380Y,-0.0346 (inactive)
same,log fold change Tl+ flux,F380Y/beta1,-0.0277 (inactive)
same,log fold change Tl+ flux,F380Y/beta2Delta,-0.0162 (inactive)
same,log fold change Tl+ flux,F380Y/beta4,-0.0339 (inactive)
same,log fold change Tl+ flux,[11],0.0743 (inactive)
same,log fold change Tl+ flux,R275C,-0.0757 (inactive)
same,log fold change Tl+ flux,R275C/beta1,0.0898 (active)
Cc1cn([C@H]2C[C@H](N=[N+]=[N-])[C@@H](CO)O2)c(=O)[nH]c1=O,nuclear beta-catenin stimulation,[1]; at 10 µM,1.2% (inactive)
same,nuclear beta-catenin stimulation,"[1]; stimulation, at 2 µM",1.3%
same,insulin secretion stimulation,[2],-1.7% (inactive)
same,viability decrease,[3],4.9% (inactive)
same,tube area decrease,[4],18.1% (inactive)
same,GLP1 secretion stimulation,[5],-0.1% (inactive)
same,inhibition of viability,[6],2.4% (inactive)
same,viability decrease (inhibition),[7],-5.4% (inactive)
same,viability decrease (inhibition),[8],-4.95% (inactive)
same,inhibition,[9],13.6% (inactive)
same,red/green cell ratio (normalised),[10],1.03 (inactive)
same,normalised cell number,[10]; [14],1.06
same,normalised cell number,[10]; [15],1.09
same,z-score,[13]; [20],1.37 (inactive) and 1.42 (inactive)
same,z-score,[13]; [21],0.0413 and -0.28
same,log fold change Tl+ flux,F380Y,-0.00123 (inactive)
same,log fold change Tl+ flux,F380Y/beta1,0.0379 (inactive)
same,log fold change Tl+ flux,F380Y/beta2Delta,0.00186 (inactive)
same,log fold change Tl+ flux,F380Y/beta4,0.0148 (inactive)
same,log fold change Tl+ flux,[11],0.0181 (inactive)
same,log fold change Tl+ flux,R275C,-0.0157 (inactive)
same,log fold change Tl+ flux,R275C/beta1,-0.0324 (inactive)
COc1cc2nc(N(C)CCCNC(=O)C3CCCO3)nc(N)c2cc1OC (stereo not given),nuclear beta-catenin stimulation,[1]; at 10 µM,1.8% (inactive)
same,nuclear beta-catenin stimulation,"[1]; stimulation, at 2 µM",1.8%
same,insulin secretion stimulation,[2],-0.3% (inactive)
same,viability decrease,[3],-24.4% (inactive)
same,tube area decrease,[4],-4.5% (inactive)
same,GLP1 secretion stimulation,[5],14.6% (inactive)
same,inhibition of viability,[6],21.1% (inactive)
same,viability decrease (inhibition),[7],19.4% (inactive)
same,viability decrease (inhibition),[8],0.1% (inactive)
same,inhibition,[9],0.608% (inactive)
same,red/green cell ratio (normalised),[10],0.93 (inactive)
same,normalised cell number,[10]; [14],1.18
same,normalised cell number,[10]; [15],1.09
same,z-score,[13]; [20],-0.397 (inactive) and -0.012 (inactive)
same,z-score,[13]; [21],0.382 and 0.0438
same,log fold change Tl+ flux,F380Y,0.0271 (inactive)
same,log fold change Tl+ flux,F380Y/beta1,-0.0154 (inactive)
same,log fold change Tl+ flux,F380Y/beta2Delta,0.0311 (inactive)
same,log fold change Tl+ flux,F380Y/beta4,0.00267 (inactive)
same,log fold change Tl+ flux,[11],-0.0369 (inactive)
same,log fold change Tl+ flux,R275C,-0.0434 (inactive)
same,log fold change Tl+ flux,R275C/beta1,0.0106 (inactive)

# — PubChem BioAssay
